Experimental data as given in PubChem BioAssay (NCI).
Compounds without any hit were thinned out: in the full panel of roughly 79,000, 15% have a hit. The source made the active and inactive calls. Cut-off read from the data, not from the text of the source: active = growth inhibition above about 70%; inactive = the rest.

Experiments:
[1] = NCI Yeast Anticancer Drug Screen. Data for the rad50 strain (AID 155);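 note: 0% = growth of vehicle-only cultures of the same strain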; conditions: S. cerevisiae rad50 strain growth inhibition; at 50.0 µM; active compounds read high
Summary of the method: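 DNA repair mutant yeast, compound exposure, growth read-out; inhibition is taken relative to vehicle.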

[2] = NCI Yeast Anticancer Drug Screen. Data for the mec2-1 strain (AID 157); conditions: S. cerevisiae mec2-1 strain, at 50.0 µM, active compounds read high
Summary of the method: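 Yeast mec2-1 mutant treated with compound. Readout: growth inhibition vs vehicle controls.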

[3] = NCI Yeast Anticancer Drug Screen. Data for the sgs1 mgt1 strain (AID 161);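 note: 0% = growth of cultures given vehicle only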; conditions: S. cerevisiae sgs1 mgt1 strain, at 50.0 µM, active compounds read high
Summary of the method: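 Mutant yeast exposed to compound; growth scored against vehicle-only wells.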

[4] = NCI Yeast Anticancer Drug Screen. Data for the cln2 rad14 strain (AID 165);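 note: 0% = growth equal to vehicle treated cultures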; conditions: S. cerevisiae cln2 rad14 strain, at 50.0 µM, active compounds read high
Summary of the method: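 cln2 rad14 yeast strain; compound exposure; growth inhibition read vs vehicle controls.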

[5] = NCI Yeast Anticancer Drug Screen. Data for the bub3 strain (AID 167); conditions: S. cerevisiae bub3 mutant strain, at 50.0 µM, active compounds read high
Summary of the method: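 In this screen, a yeast mutant lacking normal mitotic checkpoint function is challenged with compound. Relative growth versus vehicle gives the inhibition value.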

[6] = NCI Yeast Anticancer Drug Screen. Data for the mlh1 rad18 strain (AID 175); conditions: S. cerevisiae mlh1 rad18 strain growth inhibition; at 50.0 µM; active compounds read high
Summary of the method: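 Yeast w/ defined DNA-repair lesions; compound exposure; growth vs vehicle controls → % inhibition.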

Measured: growth inhibition

O=C(N/N=C\c1coc([N+](=O)[O-])c1)N/N=C/c1ccoc1
inactive: [1] 0.75% | [2] 14.2% | [3] 3.65% | [4] -25.7% | [5] -8.35% | [6] 1.1%

Cc1ccc(-c2n[nH]c(=O)n2/N=C\c2ccc([N+](=O)[O-])cc2)cc1
inactive: [1] 34% | [2] 7.3% | [3] -12.4% | [4] 3.55% | [5] -11.9% | [6] -41.5%

Nc1[nH][nH]c(=O)c1N=Nc1ccccc1
inactive: [1] -7.75% | [2] -8.95% | [3] -1.15% | [4] -6.6% | [5] 8.4% | [6] 5.15%

Cc1ccc(S(=O)(=O)N/N=C/c2cc([N+](=O)[O-])ccc2O)cc1
inactive: [1] 5% | [2] 3.4% | [3] 10.1% | [4] 14.8% | [5] 9.5% | [6] 28.9%

C=C[Si](Cl)(Cl)c1ccccc1
inactive: [1] 15.9% | [2] -2.45% | [3] 1.65% | [4] -0.15% | [5] 6.5% | [6] 11.2%

O=P(c1ccccc1)(c1ccccc1)C(O)c1ccncc1 (centres undefined)
inactive: [1] 1.8% | [2] -17.2% | [3] -0.15% | [4] 10.9% | [5] -23% | [6] -10.9%

CC(C)(C)c1cc(C[N+](C)(C)[O-])c(O)c(-c2ccccc2)c1
inactive: [1] -0.65% | [2] -26.2% | [3] 2.05% | [4] -19.2% | [5] 6.35% | [6] -13.6%

O=C(CBr)Nc1ccccc1[N+](=O)[O-]
inactive: [1] 8.3% | [2] -1.35% | [3] 5.8% | [4] 0.4% | [5] 6.05% | [6] -5.4%

O=c1[nH]c(-c2ccccc2)nc(-c2ccccc2)c1Cc1cc2c(cc1O)OCC2
inactive: [1] -0.1% | [2] -4.05% | [3] 20.7% | [4] 2.8% | [5] 0.7% | [6] -10.6%

Cc1cc(N=Nc2ccc(N(C)C)cc2)ccn1
inactive: [1] 21.6% | [2] 7.2% | [3] 6.1% | [4] -52.8% | [5] 13.7% | [6] 0.9%

CC(O)CCNC(c1ccccc1)C(O)c1ccccc1 (centres undefined)
inactive: [1] 3% | [2] -6.95% | [3] -2.85% | [4] -7.4% | [5] 14.6% | [6] -0.85%

O=C(O)c1cccc(SS(=O)(=O)c2cccc(C(=O)O)c2)c1
inactive: [1] -18.4% | [2] -13.4% | [3] -10.1% | [4] 9.45% | [5] 7.5% | [6] -7.45%

Cc1cc(C)c(C(=O)O)c(C)c1Br
inactive: [1] -3% | [2] -27.4% | [3] -4.85% | [4] -34.6% | [5] 9.1% | [6] 4.5%

CSC1C(OC(=O)c2ccccc2)C(COC(=O)c2ccccc2)OC1n1cnc2ncnc(NC(=O)c3ccccc3)c21 (centres undefined)
inactive: [1] 45.4% | [2] 20.4% | [3] 34.6% | [4] 29.4% | [5] 6.45% | [6] 38.8%

O=[N+]([O-])c1cccc2ccc(N/N=C/c3ccccc3O)nc12
inactive: [1] 18.8% | [2] -4.05% | [3] 42.2% | [4] 1.85% | [5] 7.25% | [6] 19.8%

CCC(O)(c1ccc(OC)cc1)C(c1ccc(OCc2ccccc2)cc1)c1ccc(OCc2ccccc2)cc1 (centres undefined)
inactive: [1] 18.9% | [2] -22.2% | [3] 5.5% | [4] 10.8% | [5] -10.1% | [6] -12.9%

CCCCCCCCCCCCCCCCN1C(=O)C2C(C1=O)C1(Cl)C(Cl)=C(Cl)C2(Cl)C1(Cl)Cl (centres undefined)
inactive: [1] 7.85% | [2] -6.3% | [3] -2.55% | [4] -0.65% | [5] -4.6% | [6] 10.2%

CC(C)(C)OC(=O)c1ccc(NCc2cc(O)ccc2O)cc1
active: [1] 87.4% | [2] 89% | [3] 90.8% | [4] 90.3% | [5] 88.5% | [6] 87.1%

CNCC1OC(OC)C2OC(C)(C)OC12 (centres undefined)
inactive: [1] -5.05% | [2] 5.1% | [3] 8.15% | [4] -25.5% | [5] -21.1% | [6] 5.05%

CCc1nc(N)nc(N)c1-c1ccc(Cl)c(N=CN(C)C)c1
inactive: [1] 31.8% | [2] 23.1% | [3] 26.9% | [4] 29.8% | [5] 16.6% | [6] 51.5%

Cc1ccnc(NC(NC(=O)c2ccccc2)(C(F)(F)F)C(F)(F)F)c1
inactive: [1] 4.75% | [2] 3.5% | [3] 12.8% | [4] 23.2% | [5] -8.05% | [6] -39.5%

O=C1Cc2ccccc2C(=O)N1
inactive: [1] 23% | [2] 22.3% | [3] 27.3% | [4] 7.4% | [5] 4.8% | [6] 16.4%

Cc1cc(NC(=O)NC(=O)c2ccccc2N(C)C)ccc1Oc1ncc(Br)cn1
inactive: [1] -14.6% | [2] -13.8% | [3] -13.3% | [4] 12.2% | [5] -3.4% | [6] -4.45%

CC(N)C(C)(C)O (centres undefined)
inactive: [1] -2.1% | [2] -13.7% | [3] 1.7% | [4] -12.8% | [5] 6.2% | [6] 0.05%

COc1ccc(/C=N/Nc2nc3ccccc3c(=O)n2-c2ccccc2)cc1
inactive: [1] -56.3% | [2] -17.8% | [3] -38.6% | [4] -29.2% | [5] -11% | [6] -42%

CC1(O)CC2C(CC1SC1CC3C(CC1(C)O)C3(C)C)C2(C)C (centres undefined)
inactive: [1] -48.3% | [2] -33.5% | [3] -45.8% | [4] -26.4% | [5] -51.7% | [6] -33%

CC(C)(C)C(C)(C)CC(N)=O
inactive: [1] 7.25% | [2] -15.7% | [3] -4.3% | [4] -3.6% | [5] 10.9% | [6] -9.1%

N#Cc1nc(Nc2cccc3ccccc23)sc1N
inactive: [1] 8.2% | [2] 14.8% | [3] 20.9% | [4] 12.1% | [5] 15.7% | [6] 51.1%

OC1CCCCC2CC2C1O (centres undefined)
inactive: [1] 9.25% | [2] -2.8% | [3] 6.8% | [4] -44.7% | [5] 3.55% | [6] -5.65%

Cc1ccc(S(=O)(=O)OCCN(CCO)c2cn(C(c3ccccc3)(c3ccccc3)c3ccccc3)c(=O)n(C(c3ccccc3)(c3ccccc3)c3ccccc3)c2=O)cc1
inactive: [1] -2.1% | [2] 17.8% | [3] 3.7% | [4] -6.8% | [5] -4.3% | [6] 24.3%

CCCCCCCCCC(=O)N/N=C/c1ccccc1O
inactive: [1] -4.3% | [2] 12.7% | [3] 19.2% | [4] -19.1% | [5] 19.9% | [6] 13.8%

CCCCC1SC(N)=NC1=O (centres undefined)
inactive: [1] 14.9% | [2] -2.35% | [3] 12.5% | [4] 53.2% | [5] 3.9% | [6] -17.7%

O=C(C[n+]1ccccc1Cc1ccccc1)c1ccccc1
inactive: [1] -6.6% | [2] -4.2% | [3] -14% | [4] -11.6% | [5] -11.4% | [6] -17.9%

Cc1cc(Cl)c2c(c1)C(=O)C(C)C2.[Cu+2] (centres undefined)
inactive: [1] -13.1% | [2] -10.2% | [3] -18.8% | [4] -26.4% | [5] -6.65% | [6] -6.2%

COc1ccc2oc3cc(NCCN(C)C)ccc3c(=O)c2c1
inactive: [1] -4.65% | [2] -21.7% | [3] -25.6% | [4] 15.9% | [5] -19.9% | [6] -19.3%

Nc1c2ccccc2nc2ccc3c(=O)cc(-c4ccccc4)oc3c12
inactive: [1] 20.6% | [2] 18.9% | [3] -12.1% | [4] 22.1% | [5] 11.1% | [6] -73%

CC(=O)c1sc(/N=C\c2c(O)c3ccccc3oc2=O)nc1C
inactive: [1] -53.5% | [2] -49.6% | [3] -40.2% | [4] -3.25% | [5] -36.2% | [6] -33.8%

OCC(O)C(O)C(O)C(Sc1ccccc1)Sc1ccccc1 (centres undefined)
inactive: [1] 7.15% | [2] 11.8% | [3] 7.4% | [4] 8.3% | [5] -7.25% | [6] 16.8%

COc1ccc(-c2cc(C(O)C3CCCCN3)c3ccccc3n2)cc1 (centres undefined)
inactive: [1] 4.15% | [2] -42% | [3] -20.9% | [4] 11.7% | [5] -31.1% | [6] -10.1%
